Measurements published in the supplement of paper PMC11732987, “Enantioselective OTUD7B fragment discovery through chemoproteomics screening and high-throughput optimisation” (Communications Chemistry, 2025).
Values without a mark were called inactive.

Experiments:
Assay in all cases: log2 ratio of Biotin-Ahx-Ub-VS probe labelling (fragment/DMSO); higher = less target engagement (more negative = stronger competition), active = hit call of the paper (q ≤ 0.05, log2 ratio ≤ -1)
Details in all cases: compound concentration: 200 uM; treatment time: 3 h
USP42 = target: T1, USP42 (UniProt Q9H9J4)
T1 sequence (whole entry): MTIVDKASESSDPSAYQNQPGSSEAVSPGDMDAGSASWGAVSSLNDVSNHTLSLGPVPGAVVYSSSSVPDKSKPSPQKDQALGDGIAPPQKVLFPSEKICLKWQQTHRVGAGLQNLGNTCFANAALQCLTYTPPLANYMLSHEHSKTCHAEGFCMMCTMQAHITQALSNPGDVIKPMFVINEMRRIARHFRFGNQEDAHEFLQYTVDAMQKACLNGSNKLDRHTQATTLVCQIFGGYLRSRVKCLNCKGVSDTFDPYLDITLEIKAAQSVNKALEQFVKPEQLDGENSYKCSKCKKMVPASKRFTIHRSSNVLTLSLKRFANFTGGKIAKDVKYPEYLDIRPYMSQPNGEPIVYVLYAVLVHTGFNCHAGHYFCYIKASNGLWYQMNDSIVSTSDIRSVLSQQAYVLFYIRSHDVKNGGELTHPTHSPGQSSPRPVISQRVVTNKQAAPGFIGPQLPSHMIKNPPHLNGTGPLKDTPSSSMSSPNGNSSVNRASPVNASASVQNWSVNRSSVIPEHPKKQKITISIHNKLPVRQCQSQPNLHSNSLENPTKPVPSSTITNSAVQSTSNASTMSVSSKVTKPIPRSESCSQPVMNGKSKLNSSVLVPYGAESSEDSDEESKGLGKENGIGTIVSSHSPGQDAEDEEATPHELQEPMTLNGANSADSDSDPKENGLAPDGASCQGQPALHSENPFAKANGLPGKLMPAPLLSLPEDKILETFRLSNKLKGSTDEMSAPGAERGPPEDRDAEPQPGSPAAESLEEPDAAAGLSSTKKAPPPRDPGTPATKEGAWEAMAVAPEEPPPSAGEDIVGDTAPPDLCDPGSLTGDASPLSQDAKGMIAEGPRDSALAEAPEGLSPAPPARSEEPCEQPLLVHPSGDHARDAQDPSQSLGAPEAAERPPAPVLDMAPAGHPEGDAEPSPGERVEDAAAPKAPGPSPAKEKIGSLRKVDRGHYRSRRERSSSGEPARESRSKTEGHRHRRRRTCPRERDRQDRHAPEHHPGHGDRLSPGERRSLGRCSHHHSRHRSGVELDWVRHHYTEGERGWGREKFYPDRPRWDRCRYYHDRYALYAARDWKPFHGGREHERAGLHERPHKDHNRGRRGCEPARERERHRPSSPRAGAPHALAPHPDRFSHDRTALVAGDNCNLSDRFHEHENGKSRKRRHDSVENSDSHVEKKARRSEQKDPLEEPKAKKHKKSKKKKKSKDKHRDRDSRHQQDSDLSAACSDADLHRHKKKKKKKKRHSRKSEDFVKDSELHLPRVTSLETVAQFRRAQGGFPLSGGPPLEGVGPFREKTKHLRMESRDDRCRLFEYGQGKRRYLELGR
Method in brief: (§1)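 HEK293T lysate, 495 µg per sample in Tris/CHAPS/IGEPAL buffer with protease inhibitors, was treated in triplicate with fragment at 200 µM or vehicle for 3 h and then with Biotin-Ahx-Ub-VS at 0.5 µM final for 1 h. Labelled DUBs were NeutrAvidin-enriched, digested with LysC and trypsin, and run by diaPASEF LC-MS/MS. Spectronaut label-free quantities were global-median-normalised, and values are average log2 fragment/vehicle ratios by unpaired t-test on proteins with ≥2 unique peptides.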

USP46 = USP46 (UniProt P62068)
Sequence of USP46 (P62068 whole entry): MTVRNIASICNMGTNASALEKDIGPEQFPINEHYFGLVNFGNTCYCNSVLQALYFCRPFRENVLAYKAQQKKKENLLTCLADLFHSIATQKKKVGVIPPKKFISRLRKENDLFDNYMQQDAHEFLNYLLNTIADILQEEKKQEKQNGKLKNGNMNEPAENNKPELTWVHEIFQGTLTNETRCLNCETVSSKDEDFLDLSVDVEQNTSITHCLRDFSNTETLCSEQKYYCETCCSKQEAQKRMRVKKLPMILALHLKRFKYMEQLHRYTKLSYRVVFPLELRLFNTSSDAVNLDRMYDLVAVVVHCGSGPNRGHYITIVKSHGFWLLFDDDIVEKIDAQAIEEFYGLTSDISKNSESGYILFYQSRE
Method in brief: as §1

USP47 = target: T2, USP47 (UniProt Q96K76)
T2 sequence (whole entry): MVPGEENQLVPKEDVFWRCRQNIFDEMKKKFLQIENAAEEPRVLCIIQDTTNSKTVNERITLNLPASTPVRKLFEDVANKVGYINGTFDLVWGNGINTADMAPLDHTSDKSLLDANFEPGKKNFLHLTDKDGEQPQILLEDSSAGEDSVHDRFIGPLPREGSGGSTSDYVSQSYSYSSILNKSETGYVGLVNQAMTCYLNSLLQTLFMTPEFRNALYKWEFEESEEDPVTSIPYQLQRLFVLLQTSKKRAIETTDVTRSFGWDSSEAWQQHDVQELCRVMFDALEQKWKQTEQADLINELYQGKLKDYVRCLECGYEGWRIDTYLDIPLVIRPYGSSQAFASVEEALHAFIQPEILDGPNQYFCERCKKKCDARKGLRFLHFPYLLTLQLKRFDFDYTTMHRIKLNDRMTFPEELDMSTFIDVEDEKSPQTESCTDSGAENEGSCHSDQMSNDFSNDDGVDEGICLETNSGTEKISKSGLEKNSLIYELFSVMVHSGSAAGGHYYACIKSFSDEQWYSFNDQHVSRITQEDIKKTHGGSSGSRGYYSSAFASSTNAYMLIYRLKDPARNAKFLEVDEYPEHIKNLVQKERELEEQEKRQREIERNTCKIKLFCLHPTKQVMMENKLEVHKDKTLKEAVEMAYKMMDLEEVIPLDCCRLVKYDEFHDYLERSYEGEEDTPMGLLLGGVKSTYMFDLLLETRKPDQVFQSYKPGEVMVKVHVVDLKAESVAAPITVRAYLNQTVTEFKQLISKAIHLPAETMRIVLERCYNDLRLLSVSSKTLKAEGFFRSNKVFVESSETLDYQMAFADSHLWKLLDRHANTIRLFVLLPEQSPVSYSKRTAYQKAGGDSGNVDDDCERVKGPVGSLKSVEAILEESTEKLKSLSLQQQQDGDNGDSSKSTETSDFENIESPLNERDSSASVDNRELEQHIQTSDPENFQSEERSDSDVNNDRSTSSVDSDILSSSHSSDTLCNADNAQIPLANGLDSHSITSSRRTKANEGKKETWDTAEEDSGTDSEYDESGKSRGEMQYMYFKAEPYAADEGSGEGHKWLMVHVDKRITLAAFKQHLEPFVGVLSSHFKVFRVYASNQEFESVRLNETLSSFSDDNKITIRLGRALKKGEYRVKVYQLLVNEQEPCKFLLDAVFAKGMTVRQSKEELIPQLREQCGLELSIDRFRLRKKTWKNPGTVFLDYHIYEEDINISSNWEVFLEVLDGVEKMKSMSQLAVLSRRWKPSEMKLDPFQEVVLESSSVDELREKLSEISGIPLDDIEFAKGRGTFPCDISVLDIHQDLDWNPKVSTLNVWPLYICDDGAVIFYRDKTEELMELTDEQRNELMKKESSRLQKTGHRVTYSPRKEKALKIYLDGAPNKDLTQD
Method in brief: as §1

USP48 = target: T3, USP48 (UniProt Q86UV5)
T3 sequence (whole entry): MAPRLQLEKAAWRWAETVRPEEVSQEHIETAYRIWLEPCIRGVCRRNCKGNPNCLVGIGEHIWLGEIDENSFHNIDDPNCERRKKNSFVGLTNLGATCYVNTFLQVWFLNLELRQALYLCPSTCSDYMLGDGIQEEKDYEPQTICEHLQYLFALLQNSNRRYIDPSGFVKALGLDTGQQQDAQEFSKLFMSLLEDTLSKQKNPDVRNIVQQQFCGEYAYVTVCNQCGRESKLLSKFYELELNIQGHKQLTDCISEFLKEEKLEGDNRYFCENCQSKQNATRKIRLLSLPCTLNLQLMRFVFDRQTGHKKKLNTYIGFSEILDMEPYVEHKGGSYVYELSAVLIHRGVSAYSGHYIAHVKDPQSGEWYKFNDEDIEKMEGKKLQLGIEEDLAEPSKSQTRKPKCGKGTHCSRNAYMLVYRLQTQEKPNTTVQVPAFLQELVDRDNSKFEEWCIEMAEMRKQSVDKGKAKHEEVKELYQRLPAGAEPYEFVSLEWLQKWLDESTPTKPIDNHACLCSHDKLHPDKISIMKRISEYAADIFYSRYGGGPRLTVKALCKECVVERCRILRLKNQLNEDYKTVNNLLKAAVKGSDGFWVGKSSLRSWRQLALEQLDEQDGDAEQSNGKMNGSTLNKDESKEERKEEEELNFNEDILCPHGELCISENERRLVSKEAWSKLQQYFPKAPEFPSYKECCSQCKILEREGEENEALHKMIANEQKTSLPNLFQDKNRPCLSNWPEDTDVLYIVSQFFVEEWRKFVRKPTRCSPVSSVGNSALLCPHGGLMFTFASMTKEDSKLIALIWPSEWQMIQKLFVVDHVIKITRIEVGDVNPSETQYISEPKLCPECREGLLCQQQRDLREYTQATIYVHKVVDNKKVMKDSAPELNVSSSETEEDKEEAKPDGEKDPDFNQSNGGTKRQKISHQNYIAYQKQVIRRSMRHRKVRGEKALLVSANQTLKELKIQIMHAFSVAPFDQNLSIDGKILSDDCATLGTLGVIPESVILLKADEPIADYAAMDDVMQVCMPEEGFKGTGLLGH
Method in brief: as §1

USP5 = target: T4, USP5 (UniProt P45974)
T4 sequence (whole entry): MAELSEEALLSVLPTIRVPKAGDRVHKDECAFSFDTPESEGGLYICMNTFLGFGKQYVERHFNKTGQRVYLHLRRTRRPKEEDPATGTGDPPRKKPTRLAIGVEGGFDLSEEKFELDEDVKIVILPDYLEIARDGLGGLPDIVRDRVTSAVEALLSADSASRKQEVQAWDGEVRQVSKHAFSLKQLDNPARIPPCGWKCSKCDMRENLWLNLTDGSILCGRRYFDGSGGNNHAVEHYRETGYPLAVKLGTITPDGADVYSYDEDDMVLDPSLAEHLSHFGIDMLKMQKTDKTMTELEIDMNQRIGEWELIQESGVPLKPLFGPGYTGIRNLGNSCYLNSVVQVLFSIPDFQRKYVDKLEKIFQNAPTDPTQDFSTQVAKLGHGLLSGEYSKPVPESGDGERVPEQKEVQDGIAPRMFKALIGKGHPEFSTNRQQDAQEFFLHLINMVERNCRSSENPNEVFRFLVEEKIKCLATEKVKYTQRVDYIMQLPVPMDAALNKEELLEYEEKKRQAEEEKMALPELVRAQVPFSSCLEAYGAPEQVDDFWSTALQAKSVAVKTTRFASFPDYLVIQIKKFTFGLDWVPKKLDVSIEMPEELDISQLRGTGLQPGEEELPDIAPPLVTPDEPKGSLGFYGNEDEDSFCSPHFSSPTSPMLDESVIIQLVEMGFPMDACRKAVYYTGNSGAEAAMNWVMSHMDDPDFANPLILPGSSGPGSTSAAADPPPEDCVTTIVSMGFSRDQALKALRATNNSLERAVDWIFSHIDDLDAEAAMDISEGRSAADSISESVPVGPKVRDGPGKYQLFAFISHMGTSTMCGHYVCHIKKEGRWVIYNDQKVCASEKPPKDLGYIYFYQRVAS
Method in brief: as §1

USP54 = USP54 (UniProt Q70EL1)
Method in brief: as §1

USP7 = USP7 (UniProt Q93009)
Sequence of USP7 (Q93009 whole entry, looked up): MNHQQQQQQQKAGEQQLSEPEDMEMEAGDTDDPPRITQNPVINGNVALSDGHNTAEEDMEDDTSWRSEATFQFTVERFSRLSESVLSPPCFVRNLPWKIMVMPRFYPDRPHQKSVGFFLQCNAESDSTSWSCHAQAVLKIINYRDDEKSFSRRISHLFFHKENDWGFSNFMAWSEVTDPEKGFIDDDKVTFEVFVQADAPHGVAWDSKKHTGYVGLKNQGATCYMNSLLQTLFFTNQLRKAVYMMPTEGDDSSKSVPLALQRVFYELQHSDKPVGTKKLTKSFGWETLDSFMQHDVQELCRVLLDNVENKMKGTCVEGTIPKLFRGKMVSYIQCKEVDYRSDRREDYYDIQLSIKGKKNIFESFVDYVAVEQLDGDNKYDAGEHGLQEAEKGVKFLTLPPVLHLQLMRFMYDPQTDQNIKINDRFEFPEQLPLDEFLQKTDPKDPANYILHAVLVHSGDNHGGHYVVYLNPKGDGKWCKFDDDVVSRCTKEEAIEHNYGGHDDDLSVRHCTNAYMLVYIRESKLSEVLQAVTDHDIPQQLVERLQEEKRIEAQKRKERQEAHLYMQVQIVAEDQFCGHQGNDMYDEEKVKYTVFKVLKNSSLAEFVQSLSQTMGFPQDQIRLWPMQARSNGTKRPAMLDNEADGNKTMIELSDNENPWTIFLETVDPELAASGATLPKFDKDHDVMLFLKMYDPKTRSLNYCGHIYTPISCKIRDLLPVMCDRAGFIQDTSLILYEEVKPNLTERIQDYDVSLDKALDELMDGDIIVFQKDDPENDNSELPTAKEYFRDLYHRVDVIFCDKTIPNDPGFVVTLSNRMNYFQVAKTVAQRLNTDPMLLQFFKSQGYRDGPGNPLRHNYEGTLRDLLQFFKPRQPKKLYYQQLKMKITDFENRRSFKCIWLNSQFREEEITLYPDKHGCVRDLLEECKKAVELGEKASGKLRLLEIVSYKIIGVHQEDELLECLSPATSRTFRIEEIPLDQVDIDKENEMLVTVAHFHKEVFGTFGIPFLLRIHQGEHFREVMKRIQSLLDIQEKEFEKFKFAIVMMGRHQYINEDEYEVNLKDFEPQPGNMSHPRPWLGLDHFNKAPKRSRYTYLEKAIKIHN
Method in brief: as §1

USP8 = target: T5, USP8 (UniProt P40818)
T5 sequence (whole entry): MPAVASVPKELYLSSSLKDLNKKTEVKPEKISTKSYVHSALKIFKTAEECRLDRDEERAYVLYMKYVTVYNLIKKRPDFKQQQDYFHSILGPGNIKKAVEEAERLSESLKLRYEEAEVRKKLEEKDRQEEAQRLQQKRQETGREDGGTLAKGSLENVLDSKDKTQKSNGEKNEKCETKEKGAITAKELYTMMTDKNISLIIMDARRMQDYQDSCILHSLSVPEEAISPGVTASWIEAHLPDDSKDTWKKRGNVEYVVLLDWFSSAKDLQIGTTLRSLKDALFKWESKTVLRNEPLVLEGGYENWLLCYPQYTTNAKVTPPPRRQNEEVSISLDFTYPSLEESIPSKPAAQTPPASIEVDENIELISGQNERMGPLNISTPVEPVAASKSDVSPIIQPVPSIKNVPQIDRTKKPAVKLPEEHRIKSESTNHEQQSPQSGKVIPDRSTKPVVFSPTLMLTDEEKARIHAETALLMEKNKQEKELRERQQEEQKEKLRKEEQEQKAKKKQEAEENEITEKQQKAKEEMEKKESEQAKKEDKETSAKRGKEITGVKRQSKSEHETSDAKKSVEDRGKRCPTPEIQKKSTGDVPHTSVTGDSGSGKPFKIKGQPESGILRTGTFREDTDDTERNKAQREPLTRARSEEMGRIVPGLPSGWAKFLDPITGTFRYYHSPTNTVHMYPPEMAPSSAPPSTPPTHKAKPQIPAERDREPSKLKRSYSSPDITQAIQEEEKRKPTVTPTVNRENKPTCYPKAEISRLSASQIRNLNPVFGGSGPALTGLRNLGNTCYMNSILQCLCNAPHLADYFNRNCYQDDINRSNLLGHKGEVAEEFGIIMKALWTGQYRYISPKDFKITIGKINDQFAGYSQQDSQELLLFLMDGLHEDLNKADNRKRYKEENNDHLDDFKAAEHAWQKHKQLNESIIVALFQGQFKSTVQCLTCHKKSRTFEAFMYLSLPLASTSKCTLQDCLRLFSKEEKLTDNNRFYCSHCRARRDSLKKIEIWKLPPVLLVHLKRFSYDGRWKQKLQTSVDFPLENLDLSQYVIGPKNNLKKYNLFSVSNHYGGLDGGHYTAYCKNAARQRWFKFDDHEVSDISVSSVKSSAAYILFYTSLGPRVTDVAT
Method in brief: as §1

USP9X = USP9X (UniProt Q93008)
Sequence of USP9X (Q93008 whole entry): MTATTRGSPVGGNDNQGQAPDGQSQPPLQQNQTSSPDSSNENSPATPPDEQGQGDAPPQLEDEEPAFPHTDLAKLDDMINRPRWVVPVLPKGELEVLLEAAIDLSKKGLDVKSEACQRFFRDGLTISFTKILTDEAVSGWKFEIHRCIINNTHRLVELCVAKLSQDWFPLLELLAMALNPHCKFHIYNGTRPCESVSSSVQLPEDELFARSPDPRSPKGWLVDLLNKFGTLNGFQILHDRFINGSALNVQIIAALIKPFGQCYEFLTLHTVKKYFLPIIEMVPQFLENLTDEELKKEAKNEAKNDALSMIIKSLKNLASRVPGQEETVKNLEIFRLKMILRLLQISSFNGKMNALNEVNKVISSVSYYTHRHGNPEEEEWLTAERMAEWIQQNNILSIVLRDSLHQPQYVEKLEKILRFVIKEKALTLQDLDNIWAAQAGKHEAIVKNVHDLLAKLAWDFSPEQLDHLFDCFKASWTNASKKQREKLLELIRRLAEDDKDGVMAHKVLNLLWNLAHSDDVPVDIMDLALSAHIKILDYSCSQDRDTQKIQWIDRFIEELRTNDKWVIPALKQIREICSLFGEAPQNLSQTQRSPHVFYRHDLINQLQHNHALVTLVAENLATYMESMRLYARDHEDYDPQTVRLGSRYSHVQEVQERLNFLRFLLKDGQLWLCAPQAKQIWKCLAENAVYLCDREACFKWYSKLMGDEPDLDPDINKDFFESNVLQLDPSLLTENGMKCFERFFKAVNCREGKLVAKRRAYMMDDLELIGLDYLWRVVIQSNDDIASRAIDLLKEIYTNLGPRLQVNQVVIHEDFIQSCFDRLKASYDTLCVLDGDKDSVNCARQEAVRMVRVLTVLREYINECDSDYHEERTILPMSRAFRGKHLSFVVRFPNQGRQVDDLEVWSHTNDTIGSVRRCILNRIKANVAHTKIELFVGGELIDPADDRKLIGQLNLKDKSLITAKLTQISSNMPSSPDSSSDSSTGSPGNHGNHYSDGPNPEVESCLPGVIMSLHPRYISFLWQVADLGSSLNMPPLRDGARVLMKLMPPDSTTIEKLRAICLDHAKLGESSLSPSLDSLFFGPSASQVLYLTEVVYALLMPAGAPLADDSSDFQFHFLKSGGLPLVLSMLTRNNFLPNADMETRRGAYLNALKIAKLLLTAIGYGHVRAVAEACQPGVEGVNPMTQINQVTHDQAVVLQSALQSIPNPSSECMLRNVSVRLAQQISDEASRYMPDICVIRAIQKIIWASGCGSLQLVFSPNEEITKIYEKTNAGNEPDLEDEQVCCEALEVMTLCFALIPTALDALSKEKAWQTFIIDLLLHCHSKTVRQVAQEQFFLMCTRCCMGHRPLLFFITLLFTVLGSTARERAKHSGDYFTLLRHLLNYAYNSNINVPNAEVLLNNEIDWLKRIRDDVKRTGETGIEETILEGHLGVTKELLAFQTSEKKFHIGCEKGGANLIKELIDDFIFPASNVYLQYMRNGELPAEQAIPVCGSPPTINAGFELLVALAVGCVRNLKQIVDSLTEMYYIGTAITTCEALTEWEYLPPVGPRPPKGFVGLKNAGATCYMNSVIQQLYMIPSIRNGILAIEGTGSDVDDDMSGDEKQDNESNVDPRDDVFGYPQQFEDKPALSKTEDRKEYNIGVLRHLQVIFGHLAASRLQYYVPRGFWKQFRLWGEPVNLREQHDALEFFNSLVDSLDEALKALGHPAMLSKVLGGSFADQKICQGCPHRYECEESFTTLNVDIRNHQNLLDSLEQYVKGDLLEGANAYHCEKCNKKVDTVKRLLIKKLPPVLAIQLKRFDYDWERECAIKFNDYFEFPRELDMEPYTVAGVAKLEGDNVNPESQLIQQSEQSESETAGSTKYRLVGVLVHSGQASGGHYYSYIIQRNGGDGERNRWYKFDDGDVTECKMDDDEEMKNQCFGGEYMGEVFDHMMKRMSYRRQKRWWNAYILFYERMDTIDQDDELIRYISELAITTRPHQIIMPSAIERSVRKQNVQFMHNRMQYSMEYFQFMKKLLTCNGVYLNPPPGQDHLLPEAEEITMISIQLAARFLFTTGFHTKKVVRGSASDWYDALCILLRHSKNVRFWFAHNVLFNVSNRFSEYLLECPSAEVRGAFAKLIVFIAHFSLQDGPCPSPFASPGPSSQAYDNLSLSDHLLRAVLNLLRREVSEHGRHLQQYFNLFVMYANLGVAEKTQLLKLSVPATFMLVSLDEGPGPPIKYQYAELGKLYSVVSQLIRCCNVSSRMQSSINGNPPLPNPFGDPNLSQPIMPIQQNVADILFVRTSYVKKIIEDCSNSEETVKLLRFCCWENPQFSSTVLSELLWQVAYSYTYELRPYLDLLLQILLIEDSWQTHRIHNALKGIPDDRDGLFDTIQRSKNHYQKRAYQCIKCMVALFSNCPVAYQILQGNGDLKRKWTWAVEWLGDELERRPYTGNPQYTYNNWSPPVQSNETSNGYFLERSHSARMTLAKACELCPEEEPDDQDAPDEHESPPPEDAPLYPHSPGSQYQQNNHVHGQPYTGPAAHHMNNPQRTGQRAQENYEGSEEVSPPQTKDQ
Method in brief: as §1

UniProt O00487 = target: UniProt O00487
Sequence of UniProt O00487 (O00487 whole entry): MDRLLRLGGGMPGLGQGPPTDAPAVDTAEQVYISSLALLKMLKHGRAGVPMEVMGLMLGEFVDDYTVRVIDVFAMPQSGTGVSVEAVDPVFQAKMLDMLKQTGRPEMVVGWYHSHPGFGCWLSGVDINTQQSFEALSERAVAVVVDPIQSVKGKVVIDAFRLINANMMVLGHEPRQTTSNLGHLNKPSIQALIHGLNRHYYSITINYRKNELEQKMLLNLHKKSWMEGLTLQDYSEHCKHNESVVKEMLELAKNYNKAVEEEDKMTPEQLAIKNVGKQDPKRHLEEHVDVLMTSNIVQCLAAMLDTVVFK
Method in brief: as §1

Structure (SMILES): COc1ccc(C2CCCN2C(=O)CCl)c(OC)c1 (stereo not given)
- log2 ratio of Biotin-Ahx-Ub-VS probe labelling (USP42): 0.426
- log2 ratio of Biotin-Ahx-Ub-VS probe labelling (USP46): -0.295
- log2 ratio of Biotin-Ahx-Ub-VS probe labelling (USP47): -0.378
- log2 ratio of Biotin-Ahx-Ub-VS probe labelling (USP48): -0.744
- log2 ratio of Biotin-Ahx-Ub-VS probe labelling (USP5): 0.0602
- log2 ratio of Biotin-Ahx-Ub-VS probe labelling (USP54): 0.223
- log2 ratio of Biotin-Ahx-Ub-VS probe labelling (USP7): -1.23 (active)
- log2 ratio of Biotin-Ahx-Ub-VS probe labelling (USP8): -0.00675
- log2 ratio of Biotin-Ahx-Ub-VS probe labelling (USP9X): -0.271
- log2 ratio of Biotin-Ahx-Ub-VS probe labelling (UniProt O00487): -0.0639
